# From ChEMBL document CHEMBL2218924, “A broad activity screen in support of a chemogenomic map for kinase signalling research and drug discovery” (Biochem J, 2013)
# Experiments:
# [1] = target: T1, Serine/threonine-protein kinase 3 (Homo sapiens) (UniProt Q13188); details: at 1 µM
# T1 sequence (whole entry): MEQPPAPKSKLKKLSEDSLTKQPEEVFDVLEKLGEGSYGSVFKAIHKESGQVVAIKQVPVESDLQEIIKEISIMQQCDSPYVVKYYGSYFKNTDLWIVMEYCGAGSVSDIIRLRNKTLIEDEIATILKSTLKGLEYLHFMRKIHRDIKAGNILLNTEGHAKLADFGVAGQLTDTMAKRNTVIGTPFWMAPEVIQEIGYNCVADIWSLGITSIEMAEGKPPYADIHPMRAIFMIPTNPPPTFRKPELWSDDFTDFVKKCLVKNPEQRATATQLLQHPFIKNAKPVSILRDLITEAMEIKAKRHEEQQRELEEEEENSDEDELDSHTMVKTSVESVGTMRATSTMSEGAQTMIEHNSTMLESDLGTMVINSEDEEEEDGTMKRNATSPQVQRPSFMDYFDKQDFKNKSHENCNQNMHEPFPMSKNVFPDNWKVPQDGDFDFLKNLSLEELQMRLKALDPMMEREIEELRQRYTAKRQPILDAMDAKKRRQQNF
# [2] = target: T1, Serine/threonine-protein kinase 3 (Homo sapiens); details: at 10 µM
# [3] = target: Serine/threonine-protein kinase 24 (Homo sapiens) (UniProt Q9Y6E0); details: at 1 µM
# [4] = target: Serine/threonine-protein kinase 24 (Homo sapiens) (UniProt Q9Y6E0); details: at 10 µM
# [5] = target: T2, Tyrosine-protein kinase Mer (Homo sapiens) (UniProt Q12866); details: at 1 µM
# T2 sequence (whole entry): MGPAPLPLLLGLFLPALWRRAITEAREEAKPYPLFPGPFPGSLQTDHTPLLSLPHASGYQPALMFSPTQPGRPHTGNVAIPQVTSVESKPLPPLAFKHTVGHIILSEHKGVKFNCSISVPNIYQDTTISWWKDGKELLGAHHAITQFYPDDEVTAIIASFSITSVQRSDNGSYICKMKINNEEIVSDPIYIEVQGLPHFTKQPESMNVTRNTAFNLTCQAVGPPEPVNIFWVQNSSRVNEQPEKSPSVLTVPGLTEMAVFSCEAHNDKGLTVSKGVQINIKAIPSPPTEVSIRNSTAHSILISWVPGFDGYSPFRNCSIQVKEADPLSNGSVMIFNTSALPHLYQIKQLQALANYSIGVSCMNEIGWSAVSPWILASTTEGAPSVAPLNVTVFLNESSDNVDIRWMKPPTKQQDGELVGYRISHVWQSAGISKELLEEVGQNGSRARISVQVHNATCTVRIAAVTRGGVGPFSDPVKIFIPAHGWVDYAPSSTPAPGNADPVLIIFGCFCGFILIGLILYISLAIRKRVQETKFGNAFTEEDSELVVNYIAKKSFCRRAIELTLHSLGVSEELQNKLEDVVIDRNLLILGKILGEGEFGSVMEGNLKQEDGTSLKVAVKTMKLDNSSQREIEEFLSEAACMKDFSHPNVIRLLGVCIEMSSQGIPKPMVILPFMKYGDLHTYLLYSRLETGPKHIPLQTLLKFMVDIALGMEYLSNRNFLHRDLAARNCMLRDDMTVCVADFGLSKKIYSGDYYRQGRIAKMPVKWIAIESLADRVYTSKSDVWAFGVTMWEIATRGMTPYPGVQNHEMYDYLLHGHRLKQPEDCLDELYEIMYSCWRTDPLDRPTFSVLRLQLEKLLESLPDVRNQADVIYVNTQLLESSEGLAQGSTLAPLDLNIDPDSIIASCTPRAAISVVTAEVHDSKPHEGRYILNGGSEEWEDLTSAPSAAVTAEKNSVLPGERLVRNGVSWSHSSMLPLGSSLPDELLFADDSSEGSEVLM
# [6] = target: T2, Tyrosine-protein kinase Mer (Homo sapiens); details: at 10 µM
# [7] = target: Hepatocyte growth factor receptor (Homo sapiens) (UniProt P08581); details: at 1 µM
# [8] = target: Hepatocyte growth factor receptor (Homo sapiens) (UniProt P08581); details: at 10 µM
# [9] = target: MAP kinase-interacting serine/threonine-protein kinase 2 (Homo sapiens) (UniProt Q9HBH9); details: at 1 µM
# [10] = target: MAP kinase-interacting serine/threonine-protein kinase 2 (Homo sapiens) (UniProt Q9HBH9); details: at 10 µM
# [11] = target: T3, Muscle, skeletal receptor tyrosine-protein kinase (Homo sapiens) (UniProt O15146); details: at 1 µM
# T3 sequence (whole entry): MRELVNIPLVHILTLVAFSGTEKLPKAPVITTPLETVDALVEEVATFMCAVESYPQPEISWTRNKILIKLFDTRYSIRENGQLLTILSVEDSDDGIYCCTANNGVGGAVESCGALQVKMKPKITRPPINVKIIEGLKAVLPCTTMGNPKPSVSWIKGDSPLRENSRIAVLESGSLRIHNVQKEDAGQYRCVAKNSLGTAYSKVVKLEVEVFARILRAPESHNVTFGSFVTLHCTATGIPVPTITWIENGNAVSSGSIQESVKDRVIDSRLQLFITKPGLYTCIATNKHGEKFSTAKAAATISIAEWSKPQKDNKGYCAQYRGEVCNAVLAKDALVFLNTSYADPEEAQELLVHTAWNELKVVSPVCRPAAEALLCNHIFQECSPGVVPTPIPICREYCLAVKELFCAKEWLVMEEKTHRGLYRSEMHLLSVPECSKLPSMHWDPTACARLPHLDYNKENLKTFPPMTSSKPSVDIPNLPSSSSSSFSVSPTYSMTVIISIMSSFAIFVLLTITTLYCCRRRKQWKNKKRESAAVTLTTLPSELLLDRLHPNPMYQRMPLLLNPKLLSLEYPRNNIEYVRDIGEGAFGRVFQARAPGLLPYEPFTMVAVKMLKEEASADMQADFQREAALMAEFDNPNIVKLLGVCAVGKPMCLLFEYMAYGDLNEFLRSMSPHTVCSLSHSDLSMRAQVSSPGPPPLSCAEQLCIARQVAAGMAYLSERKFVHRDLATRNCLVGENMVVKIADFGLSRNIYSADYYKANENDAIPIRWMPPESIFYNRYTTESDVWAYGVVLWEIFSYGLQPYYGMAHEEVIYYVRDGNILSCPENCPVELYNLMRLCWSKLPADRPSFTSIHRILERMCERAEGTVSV
# [12] = target: T3, Muscle, skeletal receptor tyrosine-protein kinase (Homo sapiens); details: at 10 µM
# [13] = target: T4, Serine/threonine-protein kinase Nek11 (Homo sapiens) (UniProt Q8NG66); details: at 1 µM
# T4 sequence (whole entry): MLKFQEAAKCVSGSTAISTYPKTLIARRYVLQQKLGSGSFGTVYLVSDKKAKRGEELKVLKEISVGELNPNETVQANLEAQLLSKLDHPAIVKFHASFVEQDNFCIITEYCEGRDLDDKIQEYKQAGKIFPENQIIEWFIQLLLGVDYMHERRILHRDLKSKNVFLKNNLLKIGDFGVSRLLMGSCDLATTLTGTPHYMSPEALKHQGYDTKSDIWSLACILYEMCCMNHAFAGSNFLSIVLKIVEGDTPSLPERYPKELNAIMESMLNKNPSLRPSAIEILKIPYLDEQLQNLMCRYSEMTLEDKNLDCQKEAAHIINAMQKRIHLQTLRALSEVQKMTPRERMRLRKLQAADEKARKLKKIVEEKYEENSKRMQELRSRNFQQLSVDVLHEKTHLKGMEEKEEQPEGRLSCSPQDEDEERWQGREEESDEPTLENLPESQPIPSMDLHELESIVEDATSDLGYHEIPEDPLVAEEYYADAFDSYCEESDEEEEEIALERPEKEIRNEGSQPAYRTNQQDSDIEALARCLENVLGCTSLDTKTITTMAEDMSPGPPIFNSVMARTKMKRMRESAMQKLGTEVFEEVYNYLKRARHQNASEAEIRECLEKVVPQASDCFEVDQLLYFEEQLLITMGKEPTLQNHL
# [14] = target: T4, Serine/threonine-protein kinase Nek11 (Homo sapiens); details: at 10 µM
# [15] = target: T5, Serine/threonine-protein kinase Nek2 (Homo sapiens) (UniProt P51955); details: at 1 µM
# T5 sequence (whole entry): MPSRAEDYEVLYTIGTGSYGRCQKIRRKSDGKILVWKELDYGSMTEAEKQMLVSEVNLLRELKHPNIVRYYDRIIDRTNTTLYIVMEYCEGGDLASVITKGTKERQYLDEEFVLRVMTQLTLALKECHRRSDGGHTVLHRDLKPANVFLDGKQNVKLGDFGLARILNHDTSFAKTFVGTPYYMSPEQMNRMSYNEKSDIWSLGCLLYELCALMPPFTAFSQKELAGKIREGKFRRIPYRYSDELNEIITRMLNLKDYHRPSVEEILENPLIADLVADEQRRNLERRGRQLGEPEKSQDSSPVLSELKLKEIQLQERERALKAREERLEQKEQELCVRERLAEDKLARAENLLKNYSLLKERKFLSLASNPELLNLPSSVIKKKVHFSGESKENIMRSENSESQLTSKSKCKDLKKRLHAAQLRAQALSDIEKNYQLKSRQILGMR
# [16] = target: T5, Serine/threonine-protein kinase Nek2 (Homo sapiens); details: at 10 µM
# [17] = target: T6, Serine/threonine-protein kinase Nek3 (Homo sapiens) (UniProt P51956); details: at 1 µM
# T6 sequence (whole entry): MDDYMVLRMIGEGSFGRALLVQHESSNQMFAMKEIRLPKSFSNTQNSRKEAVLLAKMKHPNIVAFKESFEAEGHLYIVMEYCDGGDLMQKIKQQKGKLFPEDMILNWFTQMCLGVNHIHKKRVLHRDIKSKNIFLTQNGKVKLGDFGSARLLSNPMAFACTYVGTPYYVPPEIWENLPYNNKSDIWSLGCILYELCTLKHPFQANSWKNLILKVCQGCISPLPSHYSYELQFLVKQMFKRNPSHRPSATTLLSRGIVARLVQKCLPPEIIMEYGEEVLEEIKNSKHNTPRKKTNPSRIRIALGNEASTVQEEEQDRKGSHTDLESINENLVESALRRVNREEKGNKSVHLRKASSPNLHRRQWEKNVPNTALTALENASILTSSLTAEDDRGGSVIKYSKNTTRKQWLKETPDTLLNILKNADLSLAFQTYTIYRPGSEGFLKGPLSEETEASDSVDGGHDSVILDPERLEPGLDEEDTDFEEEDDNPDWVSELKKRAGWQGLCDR
# [18] = target: T6, Serine/threonine-protein kinase Nek3 (Homo sapiens); details: at 10 µM
# [19] = target: Serine/threonine-protein kinase tousled-like 2 (Homo sapiens) (UniProt Q86UE8); details: at 1 µM
# [20] = target: Serine/threonine-protein kinase tousled-like 2 (Homo sapiens) (UniProt Q86UE8); details: at 10 µM
# MAP kinase-interacting serine/threonine-protein kinase 2 (Homo sapiens), sequence (Q9HBH9 whole entry, looked up): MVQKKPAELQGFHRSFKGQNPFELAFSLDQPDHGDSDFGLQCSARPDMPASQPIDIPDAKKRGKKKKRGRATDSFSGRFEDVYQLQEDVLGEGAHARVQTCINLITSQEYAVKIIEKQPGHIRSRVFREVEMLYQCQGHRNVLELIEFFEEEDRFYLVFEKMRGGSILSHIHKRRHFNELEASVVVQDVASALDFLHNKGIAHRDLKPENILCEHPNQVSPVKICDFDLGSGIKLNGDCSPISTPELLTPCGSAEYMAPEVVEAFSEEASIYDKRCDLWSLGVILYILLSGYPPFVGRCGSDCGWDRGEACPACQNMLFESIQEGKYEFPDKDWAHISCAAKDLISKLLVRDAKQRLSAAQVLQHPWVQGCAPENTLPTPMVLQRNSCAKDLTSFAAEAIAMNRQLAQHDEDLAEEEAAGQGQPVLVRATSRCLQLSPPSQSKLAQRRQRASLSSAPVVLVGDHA
# Hepatocyte growth factor receptor (Homo sapiens), sequence (P08581 whole entry): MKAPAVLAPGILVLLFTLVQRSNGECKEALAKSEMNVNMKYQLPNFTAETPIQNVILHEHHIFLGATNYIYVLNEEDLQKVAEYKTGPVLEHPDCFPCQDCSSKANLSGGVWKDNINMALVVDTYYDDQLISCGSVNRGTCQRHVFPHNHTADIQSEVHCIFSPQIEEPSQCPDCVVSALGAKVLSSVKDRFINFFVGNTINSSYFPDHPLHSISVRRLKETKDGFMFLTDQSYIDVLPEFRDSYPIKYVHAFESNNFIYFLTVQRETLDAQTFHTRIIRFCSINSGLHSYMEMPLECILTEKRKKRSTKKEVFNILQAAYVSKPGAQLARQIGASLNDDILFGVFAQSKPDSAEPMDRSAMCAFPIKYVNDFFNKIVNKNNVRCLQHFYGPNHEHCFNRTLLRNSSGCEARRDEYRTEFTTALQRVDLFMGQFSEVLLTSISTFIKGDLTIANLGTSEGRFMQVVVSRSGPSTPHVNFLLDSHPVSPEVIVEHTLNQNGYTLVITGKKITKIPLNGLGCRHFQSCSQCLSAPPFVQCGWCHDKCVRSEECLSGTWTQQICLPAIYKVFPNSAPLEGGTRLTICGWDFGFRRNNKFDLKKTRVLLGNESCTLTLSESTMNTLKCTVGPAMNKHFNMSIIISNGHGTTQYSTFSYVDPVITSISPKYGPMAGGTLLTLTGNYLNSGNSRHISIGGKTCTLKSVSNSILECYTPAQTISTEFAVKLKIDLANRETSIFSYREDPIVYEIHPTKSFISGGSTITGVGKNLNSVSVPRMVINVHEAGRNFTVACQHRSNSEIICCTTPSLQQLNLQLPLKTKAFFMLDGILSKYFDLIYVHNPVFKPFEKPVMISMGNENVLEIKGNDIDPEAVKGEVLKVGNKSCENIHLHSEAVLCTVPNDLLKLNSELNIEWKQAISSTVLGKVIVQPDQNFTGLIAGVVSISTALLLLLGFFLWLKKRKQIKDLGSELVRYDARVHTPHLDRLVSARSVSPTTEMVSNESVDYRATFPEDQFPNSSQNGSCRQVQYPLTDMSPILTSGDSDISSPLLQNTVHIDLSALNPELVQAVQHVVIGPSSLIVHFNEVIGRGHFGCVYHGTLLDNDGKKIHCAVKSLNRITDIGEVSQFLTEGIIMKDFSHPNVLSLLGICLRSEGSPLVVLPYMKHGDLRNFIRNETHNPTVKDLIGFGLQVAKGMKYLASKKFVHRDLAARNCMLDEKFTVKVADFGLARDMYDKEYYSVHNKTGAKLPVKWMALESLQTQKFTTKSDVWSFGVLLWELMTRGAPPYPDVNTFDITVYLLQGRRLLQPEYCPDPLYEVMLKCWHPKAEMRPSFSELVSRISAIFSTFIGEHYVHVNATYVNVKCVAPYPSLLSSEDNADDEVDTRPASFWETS
# Serine/threonine-protein kinase tousled-like 2 (Homo sapiens), sequence (Q86UE8 whole entry, looked up): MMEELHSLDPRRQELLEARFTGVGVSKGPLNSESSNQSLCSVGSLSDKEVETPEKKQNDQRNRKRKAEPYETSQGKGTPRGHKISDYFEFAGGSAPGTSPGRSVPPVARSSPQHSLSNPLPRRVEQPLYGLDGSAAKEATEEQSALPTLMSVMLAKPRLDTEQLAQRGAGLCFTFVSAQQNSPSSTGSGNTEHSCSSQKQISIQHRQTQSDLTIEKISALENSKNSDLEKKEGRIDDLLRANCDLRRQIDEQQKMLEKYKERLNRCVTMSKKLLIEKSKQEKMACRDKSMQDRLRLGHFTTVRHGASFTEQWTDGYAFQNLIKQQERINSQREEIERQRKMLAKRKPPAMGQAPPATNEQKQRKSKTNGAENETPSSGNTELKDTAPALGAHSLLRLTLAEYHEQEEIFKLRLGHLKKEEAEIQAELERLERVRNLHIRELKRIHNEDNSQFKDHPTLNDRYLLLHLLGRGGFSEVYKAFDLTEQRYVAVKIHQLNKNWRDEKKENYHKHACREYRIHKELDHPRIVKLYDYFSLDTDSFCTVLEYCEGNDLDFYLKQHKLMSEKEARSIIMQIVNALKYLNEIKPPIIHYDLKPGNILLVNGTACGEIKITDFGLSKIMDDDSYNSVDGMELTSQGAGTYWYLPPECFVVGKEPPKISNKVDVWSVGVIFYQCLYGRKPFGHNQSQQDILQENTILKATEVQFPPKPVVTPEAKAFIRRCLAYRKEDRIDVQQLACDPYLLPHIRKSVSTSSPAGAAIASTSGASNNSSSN
# Serine/threonine-protein kinase 24 (Homo sapiens), sequence (Q9Y6E0 whole entry, looked up): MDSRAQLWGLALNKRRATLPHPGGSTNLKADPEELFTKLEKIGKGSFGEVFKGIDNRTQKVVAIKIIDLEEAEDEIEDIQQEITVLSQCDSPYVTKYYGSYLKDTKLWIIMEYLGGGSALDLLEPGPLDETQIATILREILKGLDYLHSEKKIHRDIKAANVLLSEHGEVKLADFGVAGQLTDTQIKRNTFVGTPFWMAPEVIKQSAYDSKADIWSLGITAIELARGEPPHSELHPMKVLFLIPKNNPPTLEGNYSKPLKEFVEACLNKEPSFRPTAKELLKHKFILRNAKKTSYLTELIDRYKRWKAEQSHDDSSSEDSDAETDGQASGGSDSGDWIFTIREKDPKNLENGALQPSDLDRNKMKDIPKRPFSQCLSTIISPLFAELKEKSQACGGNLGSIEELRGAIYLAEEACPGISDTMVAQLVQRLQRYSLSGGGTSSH
structure (smiles),measurement,setting,value
CCC(=O)Nc1ccc2ncnc(Nc3cccc(Br)c3)c2c1,residual activity,[1],121%
same,residual activity,[2],91%
same,residual activity,[3],69%
same,residual activity,[4],69%
same,residual activity,[5],108%
same,residual activity,[6],86%
same,residual activity,[7],99%
same,residual activity,[8],100%
same,residual activity,[9],30%
same,residual activity,[10],9%
same,residual activity,[11],96%
same,residual activity,[12],84%
same,residual activity,[13],84%
same,residual activity,[14],92%
same,residual activity,[15],73%
same,residual activity,[16],99%
same,residual activity,[17],109%
same,residual activity,[18],98%
same,residual activity,[19],103%
same,residual activity,[20],92%
O=C1Nc2ccc(Br)cc2/C1=C\c1cc2c([nH]1)CCCC2,residual activity,[1],46%
same,residual activity,[2],61%
same,residual activity,[4],77%
same,residual activity,[5],68%
same,residual activity,[6],45%
same,residual activity,[7],104%
same,residual activity,[8],144%
same,residual activity,[9],108%
same,residual activity,[10],102%
same,residual activity,[11],61%
same,residual activity,[12],50%
same,residual activity,[16],101%
same,residual activity,[17],102%
same,residual activity,[18],97%
same,residual activity,[19],107%
COc1cc2ncnc(Nc3ccc(NC(=O)c4ccccc4)cc3)c2cc1OC,residual activity,[2],95%
same,residual activity,[3],90%
same,residual activity,[5],108%
same,residual activity,[6],59%
same,residual activity,[7],88%
same,residual activity,[8],23%
same,residual activity,[9],98%
same,residual activity,[10],57%
same,residual activity,[12],98%
same,residual activity,[13],96%
same,residual activity,[14],103%
same,residual activity,[15],105%
same,residual activity,[16],95%
same,residual activity,[19],109%
same,residual activity,[20],86%
CNc1cc2c(Nc3cccc(Br)c3)ncnc2cn1,residual activity,[1],103%
same,residual activity,[2],88%
same,residual activity,[3],76%
same,residual activity,[4],86%
same,residual activity,[5],96%
same,residual activity,[6],84%
same,residual activity,[7],89%
same,residual activity,[8],73%
same,residual activity,[9],21%
same,residual activity,[10],12%
same,residual activity,[11],105%
same,residual activity,[12],93%
same,residual activity,[13],109%
same,residual activity,[14],103%
same,residual activity,[15],78%
same,residual activity,[16],109%
same,residual activity,[17],106%
same,residual activity,[18],63%
same,residual activity,[19],99%
same,residual activity,[20],93%
